LmPK inh – LmPK (Leishmania mexicana) enzyme inhibition; Q27686; purified LmPK, Kinase-Glo ATP luminescence, 1 h; Potency, µM (highest dose often 57.5 µM), for the others: top-dose activity change, negative = inhibition, hits mostly inhibitors; 290,000 compounds, 0.37% hits; AID 1721; note: potency is the fitted concentration of half-maximal effect; % is set by controls: 0 for no effect and ±100 for the full control effect
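0.1 nM LmPK, 0.5 mM PEP, 0.1 mM ADP; 50 mM imidazole pH 7.2, 7 mM MgCl2, 50 mM KCl; 1 h RT. Kinase-Glo luminescence readout, normalized to no-enzyme (full inhibition) and uninhibited wells.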
Tb PYK inh – T. brucei pyruvate kinase inhibition. TbPYK enzyme, Kinase-Glo Plus ATP luminescence, 45 min. Potency, µM (titrated, usually from 76.8 µM), for the others: top-dose activity, negative = inhibition, most hits filed as inhibitors. 410,000 compounds, 0.12% hits; note: potency is the fitted concentration of half-maximal effect; % is set by controls: 0 for no effect and ±100 for the full control effect; nearly all actives have a fitted effect of over 50% in size
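Luminescent Kinase-Glo Plus end-point after 45 min room-temperature reaction of T. brucei pyruvate kinase started with 130 uM ADP (final). Buffer TEA 50 mM pH 7.2 with KCl, MgCl2, BSA, Tween-20; titration-based qHTS with fitted concentration-effect curves.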
FBPA Giardia inh – blocks Giardia fructose-bisphosphate aldolase activity; AID 2451; 290,000 compounds, 0.71% hits; A8B2U2; purified Giardia FBPA; Potency, µM (doses to about 59.6 µM), for inactives: at the highest dose activity, negative = inhibition, usual class: inhibitors; note: potency is the fitted concentration of half-maximal effect; % is set by controls: 0 for no effect and ±100 for the full control effect; nearly all actives have a fitted effect of over 55% in size
Target sequence (A8B2U2 whole entry, looked up): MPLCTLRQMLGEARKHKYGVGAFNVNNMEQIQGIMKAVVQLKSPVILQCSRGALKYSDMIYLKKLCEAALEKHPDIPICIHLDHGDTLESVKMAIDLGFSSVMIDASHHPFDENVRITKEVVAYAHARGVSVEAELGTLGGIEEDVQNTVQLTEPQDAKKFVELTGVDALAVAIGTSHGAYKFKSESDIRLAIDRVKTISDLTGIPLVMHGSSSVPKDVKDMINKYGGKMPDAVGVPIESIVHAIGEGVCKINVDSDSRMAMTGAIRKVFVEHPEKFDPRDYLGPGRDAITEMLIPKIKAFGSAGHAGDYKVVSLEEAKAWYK
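40 nM FBPA preincubated 10 min at RT with compound (up to 57.5 uM final), then substrate plus GAPDH/TPI/NAD/arsenate coupling and diaphorase/resazurin added. Fluorescence read after 20 min at RT, 525/598 nm.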
Shiga inhibitor – inhibitors of Shiga toxin in Vero cells; Vero cells, Shiga toxin protein synthesis inhibition reporter; 290,000 compounds, 9.2% hits; inhibition, % at 38.7 µM; in the data active = inhibition mostly above about 28%, no sharp cut-off; inactive = mostly below about 43%; note: 0% is about no effect
Cycloheximide cs – affects cycloheximide protein synthesis inhibition readout, counter-screen; max response, %; cell reporter, cycloheximide protein synthesis inhibition counterscreen; 300,000 compounds, 12% hits; in the data active = max response mostly above about 13%, no sharp cut-off; inactive = mostly below about 14%; note: read at 38.3 µM for the half of the compounds with a filed dose; 0% is about no effect
Sm TGR inh – inhibitors of Schistosoma mansoni thioredoxin glutathione reductase; purified TGR, DTNB reduction, TNB absorbance 405 nm; Potency, µM (highest dose often 114 µM), for the others: at the top dose activity change, negative = inhibition, usual class: inhibitors; 360,000 compounds, 3% hits; AID 485364; note: potency is the fitted concentration of half-maximal effect; % is set by controls: 0 for no effect and ±100 for the full control effect; nearly all actives have a fitted effect of over 60% in size
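First, TGR (20 nM dispensed) and NADPH were mixed with compound. Second, a 15 min room-temperature incubation followed. Third, further NADPH and then DTNB were added to start the reaction. Finally, TNB absorbance was monitored kinetically.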
Active calls of the source: *; ? = inconclusive; nt = no result shown; [ ] = dose if it differs, or a comment. Shown is part of a subset that was picked to be rich in hits. Unless noted, calls come from the whole dose curve; as a rule, active = well fitted curve in the direction sought with a large enough effect; inconclusive = small, poorly fitted or top-dose-only effect, or another doubt; inactive = no such curve, though single readings can be large; an effect the other way counts as inactive or inconclusive.

SMILES | LmPK inh | Tb PYK inh | FBPA Giardia inh | Shiga inhibitor | Cycloheximide cs | Sm TGR inh
c1ccc2nc3c(nc2c1)[nH]c1ccccc13 | -10% | -4% | -15% | 103* | 64* | 11%[11.4 µM]
Cc1sc2ncnc(OCC(=O)N3CCN(S(=O)(=O)c4ccc(Cl)cc4)CC3)c2c1C | 2% | 1% | 12% | 14 | 10* | -10%
O=C(CSc1nc2ccccc2n1Cc1ccc(F)cc1)N1CCN(c2ccc(F)cc2)CC1 | nt | 1% | nt | nt | nt | 4%
CCCCOC(=O)c1ccc(NC(=O)C2CCCO2)cc1 (stereo not given) | 0% | 0% | 6% | 67* | 36* | -2%
COc1cc(S(=O)(=O)NCCCN2CCOCC2)ccc1Cl | 0% | -7% | 8% | 45 | 20 | -3%
Cc1ccc(C(=O)NNC(=O)Cc2ccccc2)cc1 | -1% | ? | 5% | 75 | 28* | 1%
CC(OC(=O)c1cccc(-n2cnnn2)c1)C(=O)Nc1ccc(F)c(F)c1F (stereo not given) | nt | 7% | nt | nt | nt | nt
CCOC(=O)c1nn(-c2ccc(OC)cc2)c(=O)c2c(NC(=O)Cc3ccccc3)scc12 | nt | nt | nt | -1 | 10 | nt
Cc1[nH]c(=O)[nH]c(=O)c1/C=N/NC(=O)CCNC(=O)OC(C)(C)C | -8% | 2% | -13% | -6 | 18* | 17%
COc1ccccc1Cn1c(CNS(=O)(=O)c2ccc3c(c2)CCCC3)nc2cccnc21 | nt | -6% | nt | nt | nt | 2%
CCOc1ccc(N2CC(C(=O)NCCc3ccc(F)cc3)CC2=O)cc1 (stereo not given) | -2% | 5% | 2% | -6 | 0 | -5%
CCOc1cc(/C=C2\CCC/C(=C\c3cc(Cl)c(O)c(OCC)c3)C2=O)cc(Cl)c1O | -1% | -16% | -9% | 60 | 23* | -25%
Cc1cc2nn(-c3ccc(F)cc3)nc2cc1NC(=O)c1cc(Cl)ccc1Cl | nt | -3% | nt | nt | nt | -10%
O=C(CSc1nc2ccccc2s1)NC(=O)NCc1ccco1 | 1% | 0% | -8% | 35 | 19 | ?
CC(Sc1ccc(Cl)cc1)C(=O)N(C)CC(=O)Nc1ccc(N2CCOCC2)cc1 (stereo not given) | nt | -2% | nt | nt | nt | -4%
COc1cc(OC)c(C2CC(=O)N3CN(c4ccc(C)cc4)CSC3=C2C#N)cc1OC (stereo not given) | 8% | 1.6µM* | ? | 41* | 12 | 8.9µM*
O=C1c2ccccc2C(=O)N1CCCCN(C(=O)c1cc2ccccc2oc1=O)c1ccc(F)cc1F | -3% | 2% | 7% | 74* | 60* | 0%
Cc1ccc(C(=O)Nc2ccc(C(F)(F)F)n(C)c2=O)cc1 | 7% | 0% | -1% | 87* | 45* | -4%
CN1C(=O)C(=Cc2ccccc2Oc2ccc(Cl)c(F)c2)C(=O)N(C)C1=O | -6% | ? | 1% | -20 | -1 | 32µM*
CCCCCOC(=O)Nc1nnc(CCCCC)s1 | 1% | 3% | 8% | -24 | -3 | 0%
O=C(COc1ccc(Cl)cc1Cl)NC(=O)N1CCCCC1 | -8% | -9% | -6% | 67* | 45* | 0%
COc1ccc2c(c1)CC/C2=N\NC(=O)c1ccccc1 | -3% | -4% | 1% | 75* | 64* | 1%
CC(=O)c1cccc(NC2c3ccccc3C(=O)N2Cc2ccco2)c1 (stereo not given) | 4% | -1% | 4% | 8 | -2 | ?
S=c1[nH]nc(-c2cccnc2)n1/N=C/c1ccco1 | 1% | ? | ? | 47 | 0 | nt
COc1cccc(OCc2cc(C3Nc4ccccc4C(=O)N3Cc3ccco3)ccc2OC)c1 (stereo not given) | 0% | -1% | -9% | 14 | 8 | 18µM*
SMILES | LmPK inh | Tb PYK inh | FBPA Giardia inh | Shiga inhibitor | Cycloheximide cs | Sm TGR inh
O=S(=O)(c1cnc(Cl)c(Br)c1)N1CCc2ccccc21 | -1% | -18% | -2% | -19 | -2 | 18µM*
COc1ccc(C(C)=O)cc1Cn1c(C)c(C(=O)NCc2cccc(C(F)(F)F)c2)sc1=O | nt | -2% | nt | nt | nt | nt
C=CCn1c(-c2cccs2)nc2nc3ccccc3nc21 | -9% | -6% | -16% | 45* | 30* | 4%
C[C@@H]1CN([C@@H](C)CO)C(=O)CCCn2nncc2CO[C@@H]1CN(C)C(=O)Nc1ccc(C(C)(C)C)cc1 | nt | 12% | nt | nt | nt | nt
COc1ccc(-n2nc(C(=O)NCC(=O)N3CCN(c4ccccn4)CC3)c3ccccc3c2=O)cc1Cl | -4%[11.5 µM] | -2% | -4% | 40 | 27* | 2%
CC(C)(C)C(=O)/C=C/c1ccc(Oc2ccccc2)cc1 | -4% | -3% | -4% | 120* | 50* | -8%
CCOc1ccc(/C=N/N(C)c2ccccc2)cc1OC | 8% | -10% | -10% | 64* | 25* | 0%
COc1cccc(CN(C)C[C@H]2OCc3cnnn3CCCC(=O)N([C@@H](C)CO)C[C@@H]2C)c1 | nt | -8% | nt | nt | nt | nt
CC(C)=CCN1CCN(Cc2ccc(C)s2)CC1CCO (stereo not given) | -2% | 0% | 4% | -2 | -3 | nt
Cc1cccc(N2CCN(C(=O)c3ccc4c(c3)N(Cc3ccccc3)C(=O)c3ccccc3S4(=O)=O)CC2C)c1 (stereo not given) | nt | -8% | nt | nt | nt | -6%
COc1ccc(S(=O)(=O)N2CCN(S(=O)(=O)c3ccc(OC)cc3)CC2)cc1 | nt | nt | nt | 1 | -9 | -9%
COc1ccc(C(=O)Nc2ccc3nc(C)sc3c2)cc1OC | -2% | 1% | -1% | 84 | 31* | 3%
C/C(=N/NC(=O)c1cnccn1)c1cccs1 | -24% | -18% | -2% | 93* | 40* | -6%
Cc1ccc(Cl)cc1-n1ncc2c(N3CCC(C)CC3)ncnc21 | nt | 1% | nt | nt | nt | 0%
O=C(/C=C\c1ccco1)Nc1nc(-c2ccccc2)cs1 | 2% | 2% | -10% | 78* | 71* | ?
COC(=O)N1CCC2(CCCN(C(c3ccccc3)c3ccccc3)C2)CC1 | nt | 4% | 3% | nt | nt | nt
CCc1ccc([C@@H]2C[C@H]3[C@@H](CN2S(=O)(=O)c2ccc(C)cc2)C(=O)C[C@@H](c2ccccc2F)N3S(=O)(=O)c2ccc(C)cc2)cc1 | nt | 3% | nt | nt | nt | nt
Cc1ccc(Nc2c(-c3cc(Br)ccc3F)nc3cc(C)ccn23)cc1 | nt | -8% | nt | nt | nt | 11%
CCCNC(=O)c1cccc(COCC(F)(F)F)c1 | nt | -11% | nt | nt | nt | nt
O=C(Nc1ccc(C(=O)OCc2cc(=O)n3c4c(sc3n2)CCCC4)cc1)c1ccc(F)cc1 | nt | 4% | nt | nt | nt | -2%
Cc1ccc(NC(=O)Nc2ccc(F)cc2)nc1 | 3% | 3% | 2% | 65* | 47* | 5%
CC(=O)Nc1ccc(NC(=O)/C(Cl)=C/c2ccccc2)cc1 | 2% | -9% | 4% | 157* | 47* | -2%
COCCCNC(=S)NNC(=S)Nc1ccccc1 | -3% | -12% | 2% | 40* | 27* | 24%
COc1ccc(Nc2ncnc3sc(C)cc23)c(OC)c1 | -1% | 4% | ? | 48* | 23* | 0%
O=C1N/C(=C\c2ccc(O)cc2)C(=O)c2ccccc21 | 10µM* | ? | ? | 42 | 34* | ?
CC(C)n1nnc2cc(C(=O)O)ccc21 | nt | nt | -9% | -4 | 11 | nt

Bioassay records: PubChem BioAssay, National Center for Advancing Translational Sciences (NCATS)
